# Assay outcomes as filed in PubChem BioAssay.
# Shown are actives, neighbours in structure and some others; about 10% of the full set was active somewhere.
# BAZ2B block: qHTS Assay for Inhibitors of BAZ2B; AlphaScreen BAZ2B-H3K14Ac peptide displacement; Potency, µM (top dose mostly 114 µM), inactives show at the top dose activity change, negative = inhibition, actives largely listed as inhibitors; 360,000 tested, 4.4% active; AID 504333, 2011; note: % is set by controls: 0 for no effect and ±100 for the full control effect; nearly all actives have a fitted effect of over 60% in size
#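 Protein-peptide AlphaScreen: BAZ2B 50 nM, b-H3K14Ac 50 nM, 1x PBS pH 7.4 + 0.01% Tween-20. Preincubation 30 min RT; cpd 30 min RT (top 110 uM); beads 20 min RT, light-protected.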
# GLS inh: qHTS for Inhibitors of Glutaminase (GLS); Potency, µM (highest dose often 45.5 µM), for the others: at the highest dose activity change, negative = inhibition, usual class: inhibitors; GLS enzymatic activity, qHTS titration; 410,000 tested, 0.21% active; Glutaminase kidney isoform, mitochondrial (Homo sapiens), O94925; AID 624170, 2012; note: % is set by controls: 0 for no effect and ±100 for the full control effect
#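 hKGA; 45 mM KH2PO4 pH 8.2 + 0.02% Tween-20; cpd via pin tool; 1 mM Gln soln; GluOx/HRP/Amplex Red; RT 30 min; fluor. t0 & final.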
# JMJD2A Tudor inh: qHTS Assay for Inhibitors of JMJD2A-Tudor Domain. Lysine-specific demethylase 4A (Homo sapiens), O75164. AlphaScreen JMJD2A-Tudor / H3K4me3 peptide binding. Potency, µM (top dose mostly 114 µM), without a hit: at the highest dose activity change, negative = inhibition, usual class: inhibitors. 390,000 tested, 4.4% active; note: % is set by controls: 0 for no effect and ±100 for the full control effect; nearly all actives have a fitted effect of over 50% in size
# Target sequence (O75164 whole entry, looked up, the tested form may be a part): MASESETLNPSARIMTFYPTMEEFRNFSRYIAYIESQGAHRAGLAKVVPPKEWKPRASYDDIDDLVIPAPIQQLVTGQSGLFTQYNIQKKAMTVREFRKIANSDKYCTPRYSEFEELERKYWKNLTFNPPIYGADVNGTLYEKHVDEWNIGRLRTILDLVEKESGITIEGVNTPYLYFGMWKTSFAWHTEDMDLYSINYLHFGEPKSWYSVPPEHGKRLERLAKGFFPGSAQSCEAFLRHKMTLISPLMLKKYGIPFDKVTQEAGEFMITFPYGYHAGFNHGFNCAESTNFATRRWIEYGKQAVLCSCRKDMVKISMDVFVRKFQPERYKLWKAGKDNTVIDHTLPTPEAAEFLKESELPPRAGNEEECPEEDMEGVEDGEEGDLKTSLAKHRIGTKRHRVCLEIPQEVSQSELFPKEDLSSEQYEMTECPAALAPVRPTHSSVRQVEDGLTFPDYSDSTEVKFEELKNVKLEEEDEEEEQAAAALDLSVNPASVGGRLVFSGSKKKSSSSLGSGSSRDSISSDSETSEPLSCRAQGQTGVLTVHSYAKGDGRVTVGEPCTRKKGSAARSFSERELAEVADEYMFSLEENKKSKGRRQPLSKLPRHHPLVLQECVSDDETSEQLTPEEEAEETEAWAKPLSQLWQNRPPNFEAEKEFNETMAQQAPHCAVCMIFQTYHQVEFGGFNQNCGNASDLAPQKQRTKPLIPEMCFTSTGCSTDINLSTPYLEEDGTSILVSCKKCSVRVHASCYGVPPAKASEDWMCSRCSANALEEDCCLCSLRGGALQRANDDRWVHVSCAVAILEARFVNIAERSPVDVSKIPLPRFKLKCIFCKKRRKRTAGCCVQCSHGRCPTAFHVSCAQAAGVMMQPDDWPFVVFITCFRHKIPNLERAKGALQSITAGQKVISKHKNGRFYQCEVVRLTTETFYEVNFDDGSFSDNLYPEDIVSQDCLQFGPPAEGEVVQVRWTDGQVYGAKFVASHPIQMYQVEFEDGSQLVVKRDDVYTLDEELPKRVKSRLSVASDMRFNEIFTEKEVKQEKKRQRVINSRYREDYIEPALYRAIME
# HP1b binding inh: HTS for Inhibitors of HP1-beta Chromodomain Interactions with Methylated Histone Tails | 390,000 tested, 0.56% active | Chromobox protein homolog 1 (Homo sapiens), P83916 | Potency, µM (series often up to 114 µM), inactives show at the highest dose activity change, negative = inhibition, usual class: inhibitors | AlphaScreen HP1-beta / biotin-H3K9me3 peptide binding | AID 540317, 2011; note: nearly all actives have a fitted effect of over 70% in size
#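 HP1-beta protein (50 nM final) preincubated 30 min at room temperature with biotinylated H3(1-18)K9me3 peptide (50 nM) in PBS pH 7.4, 0.01% Tween-20, then compound added for 30 min. AlphaScreen streptavidin donor/nickel chelate acceptor beads (10 ug/mL final), 30 min dark, luminescence read.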
# G9a block: qHTS Assay for Inhibitors of Histone Lysine Methyltransferase G9a; Potency, µM (titrated, usually from 102 µM), for inactives: at the top dose activity, negative = inhibition, most hits filed as inhibitors; 350,000 tested, 8.8% active; G9a H3K9 monomethylation, AlphaScreen, 2 h; AID 504332, 2011; note: % is set by controls: 0 for no effect and ±100 for the full control effect; nearly all actives have a fitted effect of over 75% in size
#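 Using a bead-based AlphaScreen, monomethylated H3K9 product from 2 h room-temperature reactions (G9a 20 nM, peptide 500 nM, SAM 20 uM) was detected with 0.5 ug/mL rabbit anti-H3K9me1 antibody.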
# Numbers without * were called inactive; ? = inconclusive; . = no result shown; ! = a repeat was not active; [ ] = remark or other dose. Calls come from the whole dose curve; as a rule, active = well fitted curve in the direction sought with a large enough effect; inconclusive = small, poorly fitted or top-dose-only effect, or another doubt; inactive = no such curve, though single readings can be large; an effect the other way counts as inactive or inconclusive. Potency is the fitted concentration of half-maximal effect.
SMILES,BAZ2B block,GLS inh,JMJD2A Tudor inh,HP1b binding inh,G9a block
CC(=O)[C@H]1CC[C@H]2[C@@H]3CC[C@H]4C[C@H](O)CC[C@]4(C)[C@H]3C(=O)C[C@]12C,-20%,-5%,-18%,12%,18%[59 µM]
Nc1ccc([N+](=O)[O-])cc1O,.,41%[99.4 µM],.,.,.
O=C(c1ccc(Cl)cc1)C1CCCN(Cc2ccon2)C1 (centres undefined),0%,0%,-9%,19%,5%
Cc1nc2c(C(=O)N3CCC4(CC3)OCCO4)cnn2c(C)c1Cc1cccc(Cl)c1,.,0%,-8%,33%,-38%
CSc1ccc(C(=O)C2CCCN(Cc3cc4ccccc4[nH]3)C2)cc1 (centres undefined),20µM*,-1%,11µM*,?,16µM*
C[C@H]1COC2=C1C(=O)C(=O)c1c2ccc2c1CCCC2(C)C,14µM*,-4%,32µM*,?,-169%[59 µM]
Nc1nc2c(s1)CCCCCCCCCC2,-27%,-2%,?,?,45µM*
COC(=O)C1=C(C(=O)OC)SC2(S1)C(C(=O)OC)=C(C(=O)OC)Sc1c2ssc1=O,.,-21%,40µM*,16µM*,.
Cc1ccc(OCCOc2cccc(C=C3C(=O)NC(=O)NC3=O)c2)c(C)c1,?,-13%,35µM*,68%,28µM*
O=C(CCS(=O)(=O)c1ccccc1)Nc1nnc(-c2ccco2)o1,50µM*,-1%,25µM*,23%,32µM*
Cn1c(N2CCNCC2)nc2ccccc21,-3%,-5%,-3%,22%,40%[12.7 µM]
Cc1ccc(-c2csc(NC(CO)c3nc4ccccc4n3CCOCCO)n2)cc1 (centres undefined),.,9%,?,-4%,.
O=C1NC(=O)C2(Cc3ccccc3N3CCCC32)C(=O)N1 (centres undefined),-23%,1%,-19%,17%,50µM*
CN(Cc1cccc(-c2ccncc2)c1)C(=O)Oc1ccccc1Cl,.,8%,.,.,.
CC(=O)O[C@H]1C(=O)[C@@]2(C)C([C@H](OC(=O)c3ccccc3)[C@]3(O)C[C@H](O)C(C)=C1C3(C)C)[C@]1(OC(C)=O)CO[C@@H]1C[C@H]2O (some centres undefined),-2%,2%,-6%,22%,.
CC(=O)N1CCN(CC(=O)Nc2ccc(C#N)c(Cl)c2)CC1,0%,1%,-18%,30%,-15%
CCc1ccc(N2C(=O)NC(=O)/C(=C\c3cccn3CCOc3ccc(C(C)C)cc3)C2=O)cc1,-18%,2%,?,19%,7.1µM*
Nc1c(C(=O)NCC2CCCO2)c2nc3ccccc3nc2n1Cc1ccco1 (centres undefined),9%,-9%,32%,96%,-3%[12.7 µM]
CCCC12CN3CC(CCC)(CN(C1)C3c1ccccn1)C2=O (centres undefined),20µM*,-9%,25µM*,33%,-1%[12.7 µM]
CNC(=S)N(C)CCc1cc2c(c(OC)c1C=C1C(=O)NC(=O)NC1=O)OCO2,?,0%,0%,41%,79µM*
O=C1NCN(c2ccccc2)C12CCN(C(c1cc3ccccc3o1)c1nnnn1Cc1ccccc1)CC2 (centres undefined),.,-6%,.,.,.
C[N+]1(C)C2CC[C@H]1CC(OC(=O)C(CO)c1ccccc1)C2 (some centres undefined),-4%,-9%,-4%,40%,1%[59 µM]
NC(CCCP(=O)(O)O)C(=O)O (centres undefined),.,.,.,.,0%[59 µM]
O=C(OC1CC2CCC(N2)C1C(=O)O)c1ccccc1 (centres undefined),.,4%,89µM*,16%,.
COc1ccc2c(c1)c(C(=O)O)c(C)n2CC(C)C,-2%,?,-10%,19%,9%[12.7 µM]
SMILES,BAZ2B block,GLS inh,JMJD2A Tudor inh,HP1b binding inh,G9a block
N[C@@H](Cc1c[nH]c2ccccc12)c1nnc(SCc2ccccc2F)o1,?,-3%,?,21%,.
CC1COC2=C1C(=O)C(=O)c1c2ccc2c1CCCC2(C)C (centres undefined),.,.,.,.,7.1µM*
COc1ccc(NC(c2ccccc2F)P(=O)(Oc2ccccc2)Oc2ccccc2)cc1 (centres undefined),?,9%,?,?,?
COc1ccc(CCn2c(O)c(/C=N/NC(=O)c3ccncc3)c(=O)[nH]c2=O)cc1OC,?,12%,-27%,20%,4%
Cc1ccc(-n2sc3ccccc3c2=O)cc1,7.9µM*,?,7.1µM*,?,1.1µM*
Cc1ccc(CN(Cc2ccccc2)C(=S)NCC(=O)N2CCC3(CC2)OCCO3)o1,?,-3%,-35%,-13%,50µM*
Cc1ccc(S(=O)(=O)Oc2ccccc2C=C2C(=O)N(C)C(=O)N(C)C2=O)cc1,0%,26%,0%,46%,.
O=C1NC(=O)C(Sc2ccccc2[N+](=O)[O-])C(=O)N1,50µM*,-7%,28µM*,?,2.8µM*
CC(Cc1ccccc1)NCC(=O)Nc1cc(N(C)C)nc2ccccc12 (centres undefined),35µM*,13%,1.1µM*,?,?
COc1ccccc1N1C(=O)NC(=O)/C(=C/c2ccc3c(c2)Cc2ccccc2-3)C1=O,50µM*,-3%,79µM*,60%,?
Cc1cccn2c(=O)c3c(nc12)N1CCCCCC1C1(C3)C(=O)N(C)C(=O)N(C)C1=O (centres undefined),-1%,-16%,-12%,7%,-9%
O=C(O)c1ccccc1C(=O)O,?,3%,-12%,97%,1%[0.501 µM]
O=c1[nH]c2ccccc2n1C1CCN(C(CCc2ccccc2)c2nnnn2Cc2ccccc2)CC1 (centres undefined),.,6%,.,.,.
CCCCOc1ccc(C(C)=O)cc1Cc1c(O)[nH]c(=S)[nH]c1=O,-3%,2%,-30%,6%,-7%[0.501 µM]
CN(C)/C=C/C(=O)C(Cl)(Cl)Cl,-3%,-4%,3%,19%,-31%
CN1C(=O)C(C2c3ccccc3C(=O)N2Cc2ccccc2)C(=O)N(C)C1=O (centres undefined),79µM*,10%,-29%,17%,?
c1ccc2c(CCNC3=NCCC3)c[nH]c2c1,8%,31%,-20%,13%,1%[59 µM]
CCCCC(=O)N/N=C/c1c(O)n(CCc2ccc(OC)c(OC)c2)c(=O)[nH]c1=O,50µM*,-13%,0%,28%,?
Cc1cc(OCC(=O)Nc2c(C)n(C)n(-c3ccccc3)c2=O)c2c3c(c(=O)oc2c1)CCC3,5%,.,.,.,-40%
O=C(O)Cn1cc(/C=C2\C(=O)NC(=O)N(c3ccc(Cl)cc3)C2=O)c2ccccc21,?,-9%,-20%,29%,?
COc1cc(C2c3cc4c(cc3C(O)[C@H]3COC(=O)C23)OCO4)cc(OC)c1OC (some centres undefined),.,.,.,.,-2%[2.33 µM]
COc1cc(O)c(C(=O)O)c(-c2cc(O)c(O)cc2C)c1,56µM*,?,13µM*,?,0.35µM*
